# Compound activity: PubChem, National Center for Advancing Translational Sciences (NCATS)
# Sampled rows, rich in hits. Any-hit rate of the full collection: about 9.2%.
# KDM4E inh – JMJD2E (human) inhibition | B2RXH2 | JMJD2E catalytic domain, FDH-coupled NADH fluorescence (FDH is formaldehyde dehydrogenase) | Potency, µM (series often up to 57.1 µM), inactives show top-dose activity change, negative = inhibition, most hits filed as inhibitors | 1.6% of 230,000 active | AID 2147;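 also: 0% = wells with enzyme and -100% = buffer wells without enzyme; nearly all actives have a fitted effect of over 50% in size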
# Lamin A splicing – changes lamin A minigene splicing in HeLa cells; Potency, µM (highest dose often 46.1 µM), for inactives: top-dose ratio change, negative = inhibition, usual class: inhibitors; HeLa LMNA splicing GFP/RFP minigene ratio, 48 h; AID 1487; 0.01% of 200,000 active; active = well fitted inhibition curve with a large enough effect in the signal ratio, with a control signal flat, not every such curve was filed as active; inconclusive = small, poorly fitted or top-dose-only effect, or effect the other way, or a change in a side signal; the % refers to the signal ratio; also: % is scaled to controls: 0 for no effect and ±100 for the full control effect
#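 Read-out is the ratio of GFP to DsRed2 object intensity, acquired by 488 nm laser-scanning cytometry on HeLa lamin A-EGFP minigene reporter cells. Compound incubation 48 hrs at 37 °C in Opti-MEM with 2% FBS; DMSO 0.5% final.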
# ALDH1A1 block – blocks purified human ALDH1A1 activity; P00352; Purified ALDH1A1, NADH fluorescence, propionaldehyde substrate; Potency, µM (titrated, usually from 75.3 µM), inactives show top-dose activity, negative = inhibition, actives largely listed as inhibitors; 7.3% of 220,000 active; AID 1030;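 also: plate controls were no enzyme wells and a reference inhibitor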
# HttQ103 aggreg – inhibitors of mutant huntingtin aggregate formation in PC12 cells; Potency, µM (series often up to 46.1 µM), for inactives: at the top dose activity change, negative = inhibition, most hits filed as inhibitors; PC12 HttQ103-GFP aggregates, Acumen cytometry, 40 h; AID 1688; 1.1% of 220,000 active; active = well fitted curve in the direction sought with a large enough effect; inconclusive = small, poorly fitted or top-dose-only effect, or another doubt; inactive = no such curve, though single readings can be large; an effect the other way counts as inactive or inconclusive; also: % is scaled to controls: 0 for no effect and ±100 for the full control effect; nearly all actives have a fitted effect of over 60% in size
#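 PC12 cells stably carrying ecdysone-inducible HTT exon 1 Q103–GFP were induced with tebufenozide (100 nM final) and treated with library compounds in titration. GFP aggregates in lysates were counted by laser scanning cytometry.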
# HPGD block – inhibitors of human 15-hydroxyprostaglandin dehydrogenase (HPGD). 4.3% of 150,000 active. AID 894. purified HPGD, NADH fluorescence kinetic, PGE2 substrate. Potency, µM, for the others: at the top dose activity change, negative = inhibition, hits mostly inhibitors; also: % is scaled to controls: 0 for no effect and ±100 for the full control effect
# Target sequence (P15428 whole entry, looked up): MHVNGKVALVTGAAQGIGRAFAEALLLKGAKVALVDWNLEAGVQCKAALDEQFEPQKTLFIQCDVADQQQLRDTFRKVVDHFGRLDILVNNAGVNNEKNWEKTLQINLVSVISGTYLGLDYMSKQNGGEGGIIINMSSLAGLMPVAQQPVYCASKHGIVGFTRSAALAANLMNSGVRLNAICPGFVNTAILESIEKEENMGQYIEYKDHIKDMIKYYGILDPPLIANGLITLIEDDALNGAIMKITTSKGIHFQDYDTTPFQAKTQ
#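 20 nM HPGD preincubated 15 min at room temperature with compound in 50 mM Tris-HCl pH 8, 0.01% Tween 20. Started with 1 mM NAD+ and 30 uM prostaglandin E2; NADH fluorescence (360/450 nm) read 5 times over 30-s intervals, last minus first.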
# HTT ATP protect – Huntington cell model cytoprotection by ATP luminescence. AID 1471. PC12 HTT-Q103 induced, cytoprotection, ATP luminescence, 40 h. Potency, µM (titrated, usually from 56.4 µM), without a hit: cytoprotection (ATP increase), actives largely listed as activators. 0.14% of 230,000 active; active = well fitted curve in the direction sought with a large enough effect; inconclusive = small, poorly fitted or top-dose-only effect, or another doubt; inactive = no such curve, though single readings can be large; an effect the other way counts as inactive or inconclusive; also: % of control where 0% means no effect; nearly all actives have a fitted effect of over 45% in size
#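 Readout: ATPlite luminescence (ATP level). Model: stable PC12, inducible Htt exon1 Q103-GFP. Inducer: tebufenozide, 100 nM final. Compounds: dose series. No G418 in medium.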
# Numbers without * were called inactive; ? = inconclusive; . = no result shown; [ ] = remark or other dose. Unless noted, calls follow the shape of the dose curve; as a rule, active = well fitted inhibition curve with a large enough effect (not every such curve was filed as active); inconclusive = small, poorly fitted or top-dose-only effect, or another doubt; inactive = no such curve, though single readings can be large or run the other way. Potency is read from the fitted curve at half-maximal effect.
SMILES,KDM4E inh,Lamin A splicing,ALDH1A1 block,HttQ103 aggreg,HPGD block,HTT ATP protect
COc1cccc(-n2nnc3c(=O)n(CC(=O)NCC4CCCO4)cnc32)c1 (configuration not stated),-20.1%,-9.4%,-7.4%,-6.5%,15.8µM*,4.5%[10 µM]
Cc1onc(-c2ccccc2)c1C(=O)NC(=S)NNC(=O)c1ccccc1O,17.8µM*,?,0.0%,?,-7.5%,.
COc1ccccc1CN1CC2(CCN(C(=O)c3cnccn3)CC2)C1,.,.,3.0%,.,-1.6%,-11.8%
Cc1cccc(/C=C2/SC(=O)N(Cc3ccccc3)C2=O)n1,6.7%,4.3%,6.31µM*,-28.3%,-3.9%,14.6%
CCc1cccc(N2C(=O)N(CC(=O)NCc3cccc(OC)c3OC)c3ccccc3S2(=O)=O)c1,.,3.9%[46 µM],.,.,.,.
COCCn1c(=O)sc2ccccc2c1=O,-4.6%,17.5%[46 µM],-11.3%,3.7%,.,-31.0%[10 µM]
Cc1ncn(-c2ccc(C(=O)Oc3ccccc3)cn2)n1,-5.8%,?,-7.8%,-5.3%,.,9.1%[10 µM]
Cc1ccc(SCC(=O)Nc2cccc(NC(=O)c3ccco3)c2)cc1,8.9%,-0.1%,9.2%,2.7%,-3.6%,5.6%
COc1ccc(C(=O)CCN2CCN(c3ccccc3F)CC2)cc1,1.6%,.,0.126µM*,30.7%,.,-50.4%
O=C1CC(c2ccccc2)CC(=O)C1CS(=O)(=O)c1ccccc1 (configuration not stated),-15.1%,.,11.2µM*,7.7%,.,2.2%
CC(=O)c1c(C)oc2ccc(N(C(C)=O)S(=O)(=O)c3ccc(Cl)c([N+](=O)[O-])c3)cc12,-1.2%,?,?,11.2µM*,-29.2%,-105.5%
O=C(Nc1nccs1)c1ccc(-c2ccc([N+](=O)[O-])cc2)o1,4.1%,?,22.4µM*,.,.,.
CNc1ccc(Cl)nn1,-26.9%,.,-1.3%,-3.0%,.,-16.2%
COc1ccc(NC(=O)N2CCN(c3ccc([N+](=O)[O-])cc3)CC2)cc1OC,-9.5%,.,8.91µM*,-24.4%,.,.
COc1ccc(/C=C/C(=O)c2ccccc2)cc1Cn1nnc2ccccc21,-3.9%,?,?,3.6%,15.8µM*,-14.0%[1.9 µM]
Cc1cc(C(=O)N=Nc2c(O)n(C(C)C)c3ccccc23)n[nH]1,5.5%,?,?,1.1%,.,-6.8%
Nc1nc2c(C(=O)NCc3cccs3)nnn2c2cccc(Cl)c12,.,.,-15.7%[13.5 µM],.,-7.0%,-6.4%[10 µM]
COc1ccc(C(=O)/C=C/c2ccc(OC)c(COc3ccccc3F)c2)cc1,-0.6%,-20.5%,2.51µM*,8.5%,-25.4%,6.5%[10 µM]
CC(O)C(N)C(=O)O (configuration not stated),.,?,.,-21.2%,.,?
COC(=O)N1CCC2(CCN(Cc3cc(C(F)(F)F)cc(C(F)(F)F)c3)CC2)CC1,.,.,-17.1%,.,-8.4%,-57.7%
COc1ccccc1N1CCN(Cc2c[nH]c3ccccc23)CC1,-3.7%,.,.,-19.2%[9.22 µM],.,-13.3%[10 µM]
Brc1ccc2ncnc(NCc3ccccc3)c2c1,-0.2%,?,-11.6%,2.24µM*,-28.8%,22.1%
Cc1cc(OCC(=O)N2CCOCC2)ccc1[N+](=O)[O-],0.7%,.,.,8.1%[9.22 µM],.,18.6%[10 µM]
Cc1ccc(-c2nc3ccccc3[nH]2)cc1NC(=O)c1ccc2c(c1)OCO2,-6.3%,9.6%,5.4%,18.3%,-11.3%,-28.1%
